# In all, about 310,000 compounds went through this assay and about 18,000 (5.8%) were called active. Roughly 22% stayed inconclusive and do not appear here. The call rests on the fitted dose curve; in most records, active means well fitted inhibition curve with a large enough effect; inconclusive means small, poorly fitted or top-dose-only effect, or another doubt; inactive means no such curve, though single readings can be large or run the other way. The list comes from a sample in which actives are over-represented; it also holds similar structures and randomly drawn compounds.
# Assay: Primary qHTS for delayed death inhibitors of the malarial parasite plastid, 48 hour incubation
# Conditions: P. falciparum luciferase growth in erythrocytes; series mostly up to 28.7 µM; activity change, negative = inhibition: at the top concentration
# Summary of the method: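 Luciferase-expressing P. falciparum in infected erythrocytes (2% hematocrit, 0.1% parasitemia final) in RPMI 1640/0.5% Albumax were exposed to compound for 48 hours at 37 C, 5% CO2; growth read as luminescence.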
# On the % scale 0 is the no-effect control and ±100 the full control effect; potency means the concentration at half of the fitted maximal effect.
Compound,"activity change, negative = inhibition",Potency
CCOC(=O)N1CCC(c2cc(=O)n(-c3ccccc3)[nH]2)CC1,–,9.28 µM (active)
Cc1cccc(N(C(=O)Cn2nnc(-c3ccc(C)o3)n2)C(C(=O)NC2CCCC2)c2ccncc2)c1 (stereo not given),0% (inactive),–
COC(=O)C1CCCCN1C(=O)c1ccc(OC2CCN(C(C)=O)CC2)c(OC)c1 (stereo not given),2.55% (inactive),–
COc1ccc(CNC(=O)C(=O)N2CCC3(CC2)OCCN3S(=O)(=O)c2ccc(C)cc2)cc1,5.34% (inactive),–
O=C1NCCn2nc3ccccc3c21,2.57% (inactive),–
Cc1cc(=O)cc(C)n1-c1ccc(Cl)c(Cl)c1,-14.4% (inactive),–
CCOC(=O)N1CCN(Cc2nnc(-c3ccccc3Cl)o2)CC1,0.496% (inactive),–
COc1cc(NC(=O)c2cc([N+](=O)[O-])ccc2Br)ccc1NC(=O)c1ccco1,12.6% (inactive),–
O=C(O)CN1c2cccc3cccc(c23)S1(=O)=O,39.3% (inactive),–
Cc1cc(C)c(C#N)c(SCc2ccccc2C(=O)O)n1,31.1% (inactive),–
CN(C)C(=O)c1ccc(NC(=O)COC(=O)c2cc3c(s2)CCCCC3)cc1,-7.64% (inactive),–
COc1ccc(OC)c(C2C3=C(N=c4s/c(=C\c5cccc(O)c5)c(=O)n42)c2ccccc2CC3)c1 (stereo not given),–,5.86 µM (active)
CC(=O)Nc1ccc(NC(=O)CCN2C(=O)C3CC=CCC3C2=O)cc1 (stereo not given),-5.38% (inactive),–
Cc1ccc(S(=O)(=O)N2CCOCC2)cc1NC(=O)COC(=O)c1cnccn1,10.8% (inactive),–
Cc1ccc(C)c(N(CC(=O)NCc2ccco2)C(=O)CCC(=O)Nc2ccccn2)c1,–,14.7 µM (active)
Cn1cnnc1SCc1nnc(-c2ccccc2Br)o1,50.9% (inactive),–
Cc1[nH]c2ccccc2c1C(=O)CN1CCCC(C)C1 (stereo not given),-28% (inactive),–
COc1ccc2[nH]c(C)c(CCN(Cc3cccs3)C(=S)Nc3ccccc3OC)c2c1,–,11.7 µM (active)
CCc1ccc(NC(=O)Cn2nnc(C(=O)NCc3ccc(OC)cc3)c2N)cc1,23% (inactive),–
NS(=O)(=O)c1ccc(CCNC(=O)CNC(=O)Cc2ccccc2)cc1,23.1% (inactive),–
CN(Cc1c(F)cccc1Cl)S(=O)(=O)c1cccs1,24.5% (inactive),–
COCCNC(=S)Nc1cc(S(=O)(=O)N2CCOCC2)ccc1N1CCCCC1,-7.53% (inactive),–
Cc1cc(N2C(=O)C3CCCN3C2c2ccc(Cl)c(Cl)c2)no1 (stereo not given),2.43% (inactive),–
CC(C)Oc1ccc(C(=O)NCC(=O)Nc2ccc3c(c2)CCC3)cc1,35% (inactive),–
COc1ccccc1CNS(=O)(=O)c1cc2c3c(c1)CCC(=O)N3CCC2,-5.97% (inactive),–
CCc1cccc(C)c1NC(=O)COC(=O)CNC(=O)c1cccs1,2.83% (inactive),–
COC(=O)c1ccc(NC(=O)c2cc3c(CO)cnc(C)c3oc2=Nc2cccc(C(N)=O)c2)cc1,10.2% (inactive),–

Compound,"activity change, negative = inhibition",Potency
CCN(CC)C(=O)CC(c1ccc2c(c1)OCO2)c1c(OC)cc(OC)c2c(-c3ccccc3)cc(=O)oc12 (stereo not given),–,11.7 µM (active)
COc1ccc(NS(=O)(=O)c2cccc3nsnc23)cc1Cl,-4.88% (inactive),–
Cc1cc(C)n(-c2ccc(NC(=O)C3CCCCN3C(=O)c3cccs3)cc2)n1 (stereo not given),34% (inactive),–
COc1ccccc1N1CCN(C(=O)c2cc(-c3ccc(Cl)c(Cl)c3)on2)CC1,-26% (inactive),–
Cn1c(-c2ccc(F)cc2)cnc1SCC(=O)NCc1ccco1,-15.9% (inactive),–
COc1cccc(NC(=O)N2CCC(NC(=O)C(Cc3cccc(C)c3)NC(C)=O)CC2)c1 (stereo not given),-8.06% (inactive),–
CC(C)C(=O)NCC(c1cccs1)S(=O)(=O)c1ccc(F)cc1 (stereo not given),4.58% (inactive),–
CC(=O)c1c(C)n(-c2ccc(C)cc2)c2ccc(O)cc12,15.2% (inactive),–
Cn1c(=O)c2[nH]c(NCC3CCCO3)nc2n(-c2ccccc2)c1=O (stereo not given),-0.65% (inactive),–
Cn1ncc2c(N3CCCCC3)nc(NCCCO)nc21,1.55% (inactive),–
COc1ccccc1NC(=O)COC(=O)COc1ccccc1F,-7.22% (inactive),–
Oc1ccc2ccccc2c1N=Nc1nccs1,–,13.1 µM (active)
COc1cccc(-c2cc(C(=O)N3CCN(c4ccccc4OC)CC3)no2)c1,-0.672% (inactive),–
CN1CCN(C(=O)C(=O)c2cn(CC(=O)N3CCCC3)c3ccccc23)CC1,-0.113% (inactive),–
C[N+](C)(CCCCCC[N+](C)(C)CCCN1C(=O)c2cccc3cccc(c23)C1=O)CCCN1C(=O)c2cccc3cccc(c23)C1=O,–,0.329 µM (active)
C=C(C)COc1ccc(-c2n[nH]c(C)c2-c2ccccc2OC)c(O)c1,–,8.28 µM (active)
Cc1ccc(Oc2nc3ccccc3n3c(C)nnc23)cc1,15.2% (inactive),–
CN(Cc1ccccc1)C(=O)CSc1nc2ccccc2[nH]1,15% (inactive),–
CC(C)[C@@H](C(=O)O)N(Cc1cccc(CN([C@H](C(=O)O)C(C)C)S(C)(=O)=O)c1)S(C)(=O)=O,39.7% (inactive),–
O=C(CCCCCn1c(=S)[nH]c2ccsc2c1=O)NC1CCCCC1,-9.79% (inactive),–
CCOc1cc(NC(=O)c2ccccc2C(=O)O)c(OCC)cc1NC(=O)c1ccccc1F,–,4.15 µM (active)
COc1ccc(CCN(C(=O)COc2ccccc2)c2nc(-c3ccccc3)cs2)cc1OC,–,10.4 µM (active)
COc1ccc(-n2nc(C(=O)Nc3cc(OC)c(OC)c(OC)c3)c3ccccc3c2=O)c(OC)c1,26.5% (inactive),–
ClC(Cl)(Cl)c1ccccc1,4.79% (inactive),–
O=S(=O)(NCc1ccc(Cl)cc1Cl)c1cccs1,42.9% (inactive),–
Cc1onc(-c2ccc(Cl)cc2)c1-c1ccnn1S(=O)(=O)c1ccc(Cl)cc1,–,1.04 µM (active)
Cc1ccc(C)c(OCCC(=O)OCC(=O)NC(=O)NCc2ccccc2)c1,-8.03% (inactive),–

Compound,"activity change, negative = inhibition",Potency
CCc1ccc(C(=O)NN=C2CCCCCC2)s1,16.2% (inactive),–
O=C1CC(N2CCN(C(c3ccccc3)c3ccccc3)CC2)C(=O)N1 (stereo not given),-29.3% (inactive),–
CCCCN(C(=O)C1CCC1)c1c(N)n(Cc2ccccc2)c(=O)[nH]c1=O,-25.9% (inactive),–
COc1ccc(C(=O)CCc2ccccc2O)c(OC)c1,117% (inactive),–
COc1ccc(NC(=O)CSc2nc(C)cs2)cc1,29.2% (inactive),–
Cc1cccc(-[n+]2c(-c3cccc(Br)c3)[nH]c3nc4ccccc4nc32)c1,–,13.1 µM (active)
CC(C)c1c(C(=O)N/N=C/c2ccccc2C(=O)O)nnn1-c1nonc1N,31.1% (inactive),–
CCNC(=O)N1CCN(S(=O)(=O)c2ccc3c(c2)OCCCO3)CC1,1.67% (inactive),–
O=c1cc(O)c(-c2cccc(C(F)(F)F)c2)c(Cl)[nH]1,9.62% (inactive),–
COc1ccc(NS(=O)(=O)c2ccc3oc(SCC(N)=O)nc3c2)cc1,-1.65% (inactive),–
CCOC(=O)c1cccc(NS(=O)(=O)c2c(C(=O)N3CCCCCC3)c(C)n(C)c2C)c1,-12.8% (inactive),–
Cc1c(CCC(=O)O)c(=O)oc2cc(OCc3ccc(Br)cc3)ccc12,-9.71% (inactive),–
O=C(NCCCn1ccnc1)c1cc(Br)c(Br)s1,-13% (inactive),–
O=C(NNS(=O)(=O)c1ccc([N+](=O)[O-])cc1)C1CCCCC1,2.73% (inactive),–
COc1ccc(Cl)cc1NC(=O)c1oc(C)nc1C,24% (inactive),–
CC(=O)c1cccc(OCc2cc(C(=O)NC(C)Cc3cccnc3)no2)c1 (stereo not given),0% (inactive),–
Cc1cccc(C(=O)N2CCCC(Nc3ccc(C(C)C)cc3)C2)n1 (stereo not given),18.1% (inactive),–
Cc1ccccc1OCc1nnc(SCC(=O)N2c3ccccc3Sc3ccc(Cl)cc32)o1,–,10.4 µM (active)
Cc1ccccc1OCC(=O)NNC(=O)c1cc(S(=O)(=O)N(C)C)ccc1N1CCCC1,-1.17% (inactive),–
Cc1cc(NC(=O)c2ccco2)c(=O)n(Cc2c(F)cccc2Cl)c1,-0.249% (inactive),–
CCC(C(=O)NC1CCCC1)N(C(=O)Cn1nnc(-c2ccc(C)o2)n1)c1ccc(OC)c(OC)c1 (stereo not given),–,10.4 µM (active)
Cc1nonc1NC(=O)c1oc2ccccc2c1C,–,9.28 µM (active)
COc1ccc(-c2nnc3n2CCCCC3)cc1,17.4% (inactive),–
S=C(NCC1CCCO1)N1CCN(c2ccc(Cl)c(Cl)c2)CC1 (stereo not given),-30.4% (inactive),–
COc1ccc(C)cc1NC(=O)NCc1ccccn1,-13% [at 5.75 µM] (inactive),–
Cc1ccc2nc(-c3ccccn3)cc(C(=O)Nc3ccc4c(c3)OCO4)c2c1,-10.7% (inactive),–
O=C(NC1(C(F)(F)F)NC(=O)N(C2CCCCC2)C1=O)c1ccco1 (stereo not given),8.82% (inactive),–

Compound,"activity change, negative = inhibition",Potency
CCOc1ccc(S(=O)(=O)N(CC(=O)NCC(F)(F)F)Cc2ccco2)cc1,-9.02% (inactive),–
CCCN(C(=O)c1nc2nccc(C)n2n1)c1c(N)n(Cc2ccccc2)c(=O)[nH]c1=O,-14% (inactive),–
Fc1ccc2[nH]c3c(N4CCN(Cc5ccc6c(c5)OCO6)CC4)ncnc3c2c1,–,5.22 µM (active)
CC12CCC(C(=O)N3CCN(c4ncccn4)CC3)(c3nc4ccccc4nc31)C2(C)C (stereo not given),–,11.7 µM (active)
CCOc1ccc(-c2noc(CCC(=O)NC3CCCC3)n2)cc1OC,1.54% (inactive),–
CN(C)Cc1ccccc1C1(O)c2ccccc2CSc2ccccc21 (stereo not given),0% (inactive),–
O=C(Nc1cccc(S(=O)(=O)N2CCCCC2)c1)c1ccc2c(c1)OCO2,11.6% (inactive),–
O=C(NCCSc1ncc(-c2ccccc2)[nH]1)c1ccco1,2.49% (inactive),–
CCOC(=O)c1ccc(NC(=O)C2CC(=O)N(c3ccc4c(c3)OCCO4)C2)cc1 (stereo not given),-24.2% (inactive),–
COc1ccc(Cc2nc3ccc(C(=O)NCC4CCOCC4)cc3o2)cc1OC,-17.1% (inactive),–
CCOC(=O)CN1CCC(c2ccccc2)CC1,-10.5% (inactive),–
COc1ccc2c(c1)OC(O)(C(F)(F)C(F)F)CC2=O (stereo not given),–,3.29 µM (active)
COc1ccc(C(=O)/C=C/c2cccnc2)c(OC)c1,–,11.7 µM (active)
Cc1ccccc1NC(=O)C1CCCN(C(=O)NCc2ccccc2)C1 (stereo not given),14.4% (inactive),–
COCc1cc(C)n(CC(=O)NCC2CCCO2)c(=O)c1C#N (stereo not given),2.53% (inactive),–
Clc1ncn(CCOc2ccccc2)c1Cl,8.95% (inactive),–
Cc1c2cn[nH]c(=O)c2c(C)n1Cc1ccc(F)cc1,–,11.7 µM (active)
O=C(CSc1ccc(-c2cccs2)nn1)Nc1ccccc1F,26% (inactive),–
COc1ccc(CCNC(=O)CSc2nnc(-c3cccc(F)c3)o2)cc1OC,-10.6% (inactive),–
CC(=O)C(C)n1cnc2scc(-c3ccc(C)cc3)c2c1=O (stereo not given),-5.93% (inactive),–
CS(=O)(=O)N1CCN(C(=O)CSc2ccccc2)CC1,14.8% (inactive),–
Cc1ccc(S(=O)(=O)N2CC(C)N(S(C)(=O)=O)C2)cc1 (stereo not given),8.27% (inactive),–
O=C(CC1N=C2c3ccccc3N=C(SCc3ccccc3Cl)N2C1=O)NCc1ccco1 (stereo not given),–,4.65 µM (active)
O=C(Nc1ccc(N2C(=O)c3cccc4cccc(c34)C2=O)cc1)c1ccc(N2CCCCC2)c([N+](=O)[O-])c1,-11.8% (inactive),–
